CHRM1 PAM – human CHRM1 positive allosteric modulation; activation, % at 3 µM; CHO-K1 hM1, Fluo-8 calcium fluorescence, ACh EC20; 0% = ACh EC20, 100% = maximal ACh; P11229; AID 588819; 360,000 tested, 0.088% active; in the data active means activation above about 19%, passing the limit was not always enough
CHRM4 PAM – potentiates acetylcholine response at human M4 receptor; P08173; CHO-K1 hM4/Gqi5, Fluo-8 calcium fluorescence, ACh EC20; 0% = ACh EC20, 100% = maximal ACh; activation, % at 3 µM; 360,000 tested, 0.4% active;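 active means activation above its plate's cutoff, the mean activation of sample wells plus 3 SD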
Target sequence (P08173 whole entry, looked up): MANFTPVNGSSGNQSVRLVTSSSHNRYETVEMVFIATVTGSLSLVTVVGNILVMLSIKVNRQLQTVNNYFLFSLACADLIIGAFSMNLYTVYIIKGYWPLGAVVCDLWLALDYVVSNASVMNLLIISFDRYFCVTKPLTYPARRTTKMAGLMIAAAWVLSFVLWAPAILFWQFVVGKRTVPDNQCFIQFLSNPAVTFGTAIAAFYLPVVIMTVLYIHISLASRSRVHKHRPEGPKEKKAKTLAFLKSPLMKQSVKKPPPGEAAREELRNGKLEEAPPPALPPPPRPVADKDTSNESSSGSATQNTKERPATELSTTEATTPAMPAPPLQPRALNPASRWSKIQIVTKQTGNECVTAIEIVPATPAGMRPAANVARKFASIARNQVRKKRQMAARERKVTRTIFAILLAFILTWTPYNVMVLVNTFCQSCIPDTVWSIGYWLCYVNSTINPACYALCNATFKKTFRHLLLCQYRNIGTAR
CHRM1 antagonist – human CHRM1 antagonism; AID 588852; CHO-K1 hM1, Fluo-8 calcium fluorescence, ACh EC80 antagonist; inhibition, % at 3 µM; P11229; 360,000 tested, 1.3% active;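 active means percent inhibition above its own plate's cutoff, namely the mean of that plate's compound wells plus 3 SD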;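 further: peak over basal fluorescence ratio during 140 s after agonist addition; 0% = ACh EC80 plus DMSO and 100% = DMSO alone without agonist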
CHRM1 agonist – agonists of human M1 muscarinic receptor | activation, % at 3 µM | AID 588814 | P11229 | CHO-K1 hM1, Fluo-8 calcium fluorescence, agonist mode; 0% DMSO, 100% acetylcholine EC100 | 360,000 tested, 0.33% active;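 active means activation above the run's mean compound activation plus 3 SD, cut at about 16% in these data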;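 further: peak over basal fluorescence ratio within a 140 s kinetic read after compound addition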
CHRM4 antagonist – blocks acetylcholine activation of human M4 receptor | AID 624125 | inhibition, % at 3 µM | CHO-hM4 cells, ACh EC80, Fluo-8 calcium fluorescence | P08173 | 360,000 tested, 0.73% active;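 active means inhibition above its plate's cutoff, the mean inhibition of sample wells plus 3 SD, cut at about 27% in these data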;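 further: 0% = acetylcholine EC80 with DMSO and 100% = DMSO without agonist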
M4 ag – CHRM4 agonism in calcium assay; P08173; CHO-K1 hM4/Gqi5, Fluo-8 calcium fluorescence; vehicle 0%, full acetylcholine response 100%; activation, % at 3 µM; 360,000 tested, 0.14% active;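 active means activation above the run mean over all test wells plus 3 SD, cut at about 32% in these data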;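 further: peak over basal fluorescence ratio per well then scaled between controls; 0% = DMSO wells and 100% = acetylcholine at EC100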
* hit, by the source's call. Only some compounds are listed: those with a hit (about 2.2% of all), similar ones and a draw of the others.

SMILES | CHRM1 PAM | CHRM4 PAM | CHRM1 antagonist | CHRM1 agonist | CHRM4 antagonist | M4 ag
CCC(C)(C)C(=O)Nc1ncc(S(=O)(=O)c2ccc([N+](=O)[O-])cc2)s1 | -6 | -5 | -11 | 16 | 5 | 12
COC(=O)CCC(=O)N(C)CC1CCCN(CCc2cccc(C(F)(F)F)c2)C1 (configuration not stated) | -25 | -6 | 44* | -11 | 14 | 1
CS(=O)(=O)N1CCC(Oc2ccccc2C(=O)NC2CCCCCC2)CC1 | 6 | 4 | -10 | -2 | -13 | 1
COC(/C(=N/O)c1ccc(Cl)cc1)c1ccccc1 (configuration not stated) | -20 | -15 | 47* | -6 | 28* | 5
OCCN(Cc1ccccn1)Cc1ccccn1 | -32 | -11 | 72* | -12 | 22 | 1
c1ccc(COc2cccc(CN3CCCCC3)c2)cc1 | -3 | -8 | -1 | -10 | -8 | 1
CCOC(=O)Cc1csc(N/N=C/c2ccccc2)n1 | 5 | 24* | -16 | -5 | -12 | 7
Cc1cc(C)c(-n2nnnc2SCC(=O)c2cc3ccccc3o2)c(C)c1 | 15 | 7 | -5 | 1 | -2 | 1
N#CCOC(=O)C1c2ccccc2Oc2ccccc21 | 13 | -6 | -8 | -4 | -7 | -1
CCOC(=O)N1CCC(NCCNC(=O)c2ccc(F)cc2)CC1 | -33 | 7 | 68* | 63* | -3 | 4
CS(=O)CSc1nc2c(cc1C#N)CCCC2 (configuration not stated) | -36 | -16 | 95* | -12 | 58* | 1
CCN(CC)CCNc1nc(-c2cccs2)c(CC(=O)O)s1 | 14 | 11 | -14 | -4 | 4 | 1
O=C(Nc1cccc(S(=O)(=O)Nc2ccc(Cl)cc2)c1)c1ccc(Cl)nc1 | -15 | -15 | 29* | 1 | 30* | 16
O=C(O)c1ccc(-c2ccc(/C=N/Nc3ccc([N+](=O)[O-])cc3)o2)cc1 | 2 | -14 | 10 | 18* | 19 | 24
CC(C)(C)NS(=O)(=O)c1ccc(NC(=O)Cc2ccccc2[N+](=O)[O-])cc1 | 11 | 20* | 1 | -1 | -5 | 9
COc1ccc(S(=O)(=O)Cc2ccc(C(=O)N3CCN(Cc4ccccc4)CC3)o2)cc1 | 2 | -1 | -10 | -4 | -14 | 2
N=c1c2c(ncn1CCN1CCOCC1)Oc1cc(O)ccc1C2c1ccccc1 (configuration not stated) | -10 | -28 | 30* | 1 | 11 | 19
COc1cccc(C(=O)C[n+]2cccc3cc(OC)ccc32)c1 | 8 | -3 | -2 | -7 | 9 | 0
O=c1ccccn1CCOc1ccc(Cl)cc1 | 5 | -2 | -12 | -4 | 4 | 0
CCN(CC)CCN(C(=O)c1ccc([N+](=O)[O-])cc1)c1nc2ccc(OC)cc2s1 | 8 | 32* | -12 | -6 | -14 | 1
CCOC(=O)CN1C(=O)NC(C)(c2ccc(OC(F)F)cc2)C1=O (configuration not stated) | 1 | -1 | -4 | 3 | -2 | 2
O=C(Nc1ccccc1C(=O)N1CCCC1)C1CCN(c2ncccn2)CC1 | -3 | 0 | -1 | -2 | -3 | 1
CC(C)N(CCn1c(SCC(=O)N2CC(=O)Nc3ccccc32)nc2ccccc2c1=O)C(C)C | -23 | -14 | 61* | -6 | -12 | 2
CN(C)Cc1ccccc1C(O)(c1ccccc1)c1ccccc1 | -23 | -9 | 30 | -8 | 11 | 0
C=CCNC(=S)N1CCC(C(N)=O)CC1 | 3 | 0 | -3 | -3 | 3 | 0
SMILES | CHRM1 PAM | CHRM4 PAM | CHRM1 antagonist | CHRM1 agonist | CHRM4 antagonist | M4 ag
NS(=O)(=O)c1ccc(CNC(=O)c2cc(-c3cccs3)nc3ccccc23)cc1 | -9 | -20 | 24 | 0 | 30* | 16
COc1ccccc1C(=O)C1CCCN(Cc2ccc(Oc3ncccn3)cc2)C1 (configuration not stated) | 10 | 1 | 0 | -6 | -4 | 1
COc1ccc(C2c3c(-c4cc(Cl)c(C)cc4O)n[nH]c3C(=O)N2Cc2cccnc2)cc1OC (configuration not stated) | -21 | 15 | 80* | -6 | -11 | 1
O=C1c2cccc3c([N+](=O)[O-])ccc(c23)C(=O)N1c1nccs1 | -14 | -12 | 24* | -7 | 36* | -2
Cc1c(Br)cc(C(=O)NCc2ccco2)c(C)c1C | -4 | -1 | -16 | -7 | 8 | 1
O=C(NCc1cccnc1)/C(=C/c1ccccc1)NC(=O)c1ccccc1 | 4 | 0 | -5 | 0 | -6 | 3
CCOC(=O)c1c(N)sn(-c2ccccc2C)c1=S | -9 | -6 | 34* | -4 | 13 | 1
COc1ccc(NC(=O)C2CCN(C(=O)c3ccccc3)CC2)c(OC)c1 | -21 | 7 | 61* | -12 | -2 | 2
COc1cccc(C(CNC(=O)C(c2ccccc2)c2ccccc2)N(C)C)c1 (configuration not stated) | -33 | -15 | 55* | -12 | 8 | 1
CN(CC(=O)Nc1ccccc1Br)C(=O)CNC(=O)c1cccs1 | -4 | -2 | 34* | -2 | 1 | 0
Cc1cc(C(=O)CSc2nnc(-c3ccccc3)n2-c2ccccc2)c(C)n1-c1ncn[nH]1 | 10 | 26* | -4 | 4 | -4 | 0
OC(CSc1ccccc1)CN1CCN(c2cccc(Cl)c2)CC1 (configuration not stated) | -3 | -3 | -8 | 25* | -1 | 3
CN1CCN(C2Cc3cc(F)ccc3Sc3ccc(Cl)cc32)CC1 (configuration not stated) | -26 | -75 | 100* | -1 | 84* | 16
Cc1c(C(=O)N(Cc2nccn2C)C(C)C)oc2c(F)cccc12 | 6 | 4 | -5 | -4 | -16 | 1
COc1ccc(-c2csc(N(CCCN(C)C)C(=O)c3ccc(C)cc3)n2)cc1 | -2 | 49* | 0 | -5 | 49* | 23
Nc1nc2ccc([N+](=O)[O-])cc2[nH]1 | -1 | 12 | -1 | -4 | -4 | 1

From PubChem BioAssay
